Laboratory results: PubChem BioAssay AID2796 (The Scripps Research Institute Molecular Screening Center, 2010)
Hit rate of the full screen: of about 320,000 compounds, about 8,000 (2.5%) were called active. This excerpt belongs to a sample that is enriched for actives. Unmarked numbers belong to inactive results. Cut-off read from the data, not from the text of the source: active = activation above about 47%; inactive = the rest.

Molecular target: Aryl hydrocarbon receptor (Homo sapiens) (UniProt P35869)
Assay: AHR activators, primary screen, cell-based, luminescence, luciferase reporter, human (AID 2796);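 note: 0% = vehicle wells and 100% = reference agonist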
Conditions: AHR-responsive luciferase reporter cells, at 5 µM, stronger effect = higher value

Aryl hydrocarbon receptor (Homo sapiens), sequence (P35869 whole entry, looked up): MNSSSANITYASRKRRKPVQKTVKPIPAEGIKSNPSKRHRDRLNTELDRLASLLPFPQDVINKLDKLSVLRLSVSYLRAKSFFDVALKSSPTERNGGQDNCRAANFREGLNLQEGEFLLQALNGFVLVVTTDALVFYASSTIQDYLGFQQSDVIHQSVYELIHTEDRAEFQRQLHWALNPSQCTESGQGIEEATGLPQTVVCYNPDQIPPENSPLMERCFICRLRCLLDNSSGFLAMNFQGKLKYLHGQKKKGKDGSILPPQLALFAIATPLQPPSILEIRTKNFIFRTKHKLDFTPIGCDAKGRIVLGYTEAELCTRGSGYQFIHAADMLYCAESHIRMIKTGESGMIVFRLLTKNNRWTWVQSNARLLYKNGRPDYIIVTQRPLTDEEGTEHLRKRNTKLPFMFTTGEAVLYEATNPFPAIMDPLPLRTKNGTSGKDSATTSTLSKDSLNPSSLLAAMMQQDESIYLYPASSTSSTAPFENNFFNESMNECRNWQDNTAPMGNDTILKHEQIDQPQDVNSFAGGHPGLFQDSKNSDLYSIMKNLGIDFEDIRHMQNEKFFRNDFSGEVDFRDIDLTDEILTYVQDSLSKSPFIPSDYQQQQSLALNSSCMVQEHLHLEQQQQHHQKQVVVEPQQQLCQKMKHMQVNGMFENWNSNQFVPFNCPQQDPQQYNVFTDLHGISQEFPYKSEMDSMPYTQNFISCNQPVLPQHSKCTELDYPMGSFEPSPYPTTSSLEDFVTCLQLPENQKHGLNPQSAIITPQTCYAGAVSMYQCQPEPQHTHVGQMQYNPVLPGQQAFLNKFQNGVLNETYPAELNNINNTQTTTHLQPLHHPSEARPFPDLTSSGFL

Row | Compound | activation
1 | C=CCn1c(CCNC(=O)c2cccs2)n[nH]c1=S | -2.49%
2 | Cc1cccc(NC(=O)Nc2ccc3c(c2)OCO3)n1 | 180% (active)
3 | N#CC(=C1CCCC1)c1nc(-c2ccc(Cl)cc2)cs1 | 4.95%
4 | O=S(=O)(Cc1ccccc1)c1nc2ccccc2n1Cc1ccccn1 | -1.4%
5 | COc1ccc(C)cc1NC(=O)c1ccc(-c2ccc(C(C)=O)cc2)o1 | 40.5%
6 | OC(COCCC12CC3CC(CC(C3)C1)C2)CN1CCCCC1 (stereo not given) | 0.68%
7 | CCC(CC)c1nnc(NC(=O)/C=C/c2ccco2)s1 | 46.2%
8 | COc1ccc(CCNS(=O)(=O)c2ccc(Cl)s2)cc1OC | 1.04%
9 | O=[N+]([O-])c1ccc2oc(-c3cccc(O)c3)nc2c1 | 78% (active)
10 | COc1cccc(N(Cc2nnc3n2CCCCC3)C(=O)Nc2ccccc2F)c1 | 8.31%
11 | Cc1noc(C)c1C(=O)Nc1ccccn1 | 4.67%
12 | CCNC(=O)NNC(=O)C1CC(c2cccs2)=NO1 (stereo not given) | 3.35%
13 | O=C(NC1CCCC1)C(c1c(F)cccc1Cl)N(C(=O)c1csnn1)C1CC1 (stereo not given) | 1.3%
14 | O=c1c2c(nc3cc(-c4cccc(Cl)c4)[nH]n13)CCCC2 | 5.09%
15 | NC(=S)N/N=C/c1coc2cc(Cl)ccc2c1=O | 60.2% (active)
16 | Cc1nn(-c2ccccc2)c(NC(=O)c2cccs2)c(-c2ccc(Cl)cc2)c1=O | 0.87%
17 | FC(F)(F)C1CCCN(c2nsc3ccccc23)C1 (stereo not given) | 16.6%
18 | O=C(Nc1ccc(C2CC2(Cl)Cl)cc1)c1cccc([N+](=O)[O-])c1 (stereo not given) | 96.3% (active)
19 | Cc1cccc(-c2oc3ccc(-c4ccc5c(c4)OCO5)cc3c2C#Cc2cncn2C)c1 | 26.5%
20 | COc1ccccc1N(C)S(=O)(=O)c1ccc(Cl)c(C(=O)Nc2ccncc2)c1 | 17.1%
21 | COc1cc(/C=N/NC(=O)c2cccnc2)ccc1OC(=O)c1cccc(Br)c1 | 18.7%
22 | C=CCn1c(C)cc(C2=NNC(=NCC)SC2)c1C | -11%

Row | Compound | activation
23 | Cn1c(=O)c2cn(-c3cccc4ccccc34)cc2n(C)c1=O | 18.1%
24 | Cc1ccsc1C(=O)NC1CCCCC1C (stereo not given) | -0.06%
25 | CC(C(=O)N=Nc1c(O)n(C)c2ccc(Br)cc12)n1cnc2ccccc2c1=O (stereo not given) | 80% (active)
26 | CCOC(=O)CSc1ccccn1 | -0.06%
27 | COc1ccc2ccccc2c1/C=N/NC(=O)c1cc(C)[nH]n1 | 39%
28 | CCOC(=O)C1CCN(C(=O)COc2cccc3ccccc23)CC1 | 6.85%
29 | CC(C)N(Cc1nc(-c2ccc3c(c2)OCO3)no1)CC1CCC(=O)N1 (stereo not given) | 16.6%
30 | COc1ccccc1-c1nnc(SCC(=O)Nc2ccccc2)o1 | 75.5% (active)
31 | CC1CCCN(S(=O)(=O)c2ccc(N(C(=O)c3cnccn3)C(C(=O)NC3CCCCC3)c3cccs3)cc2)C1 (stereo not given) | 2.59%
32 | CN(CCC1CCOCC1)C(=O)CC1C(=O)NCCN1Cc1cccc(F)c1 (stereo not given) | -2.39%
33 | COc1ccc(C(=O)Nc2ccccc2C(=O)N/N=C/c2ccccc2OC)cc1 | 103% (active)
34 | COc1ccc(CNC(=O)COC(=O)C(CCSC)N2C(=O)c3ccccc3C2=O)cc1 (stereo not given) | -0.44%
35 | O=C(Nc1ccc(-c2csc(Nc3cccc(C(F)(F)F)c3)n2)cc1)c1cccc(C(F)(F)F)c1 | 114% (active)
36 | COc1ccc(N(CC(=O)NC2CCCCC2)C(=O)CNC(=O)c2ccco2)c(OC)c1 | 0.47%
37 | CC(C)C(=O)Nc1ccc2c(c1)oc1ccccc12 | 60.8% (active)
38 | COc1ccc2c(c1OC)C(=O)OC2Nc1nc(-c2ccccc2)cs1 (stereo not given) | -5.46%
39 | Cc1c(C(=O)NC(=S)NCc2cccnc2)oc2ccccc12 | 6.27%
40 | O=C(Nc1cnccn1)c1cccnc1 | 0.46%
41 | CCc1ccc(N(C(=O)c2csnn2)C(C(=O)NC2CCCCC2)c2ccncc2)cc1 (stereo not given) | 3.1%
42 | Brc1ccc(-c2noc(-c3ccccc3)n2)o1 | 122% (active)
43 | Cc1ccc(C2(C(F)(F)F)N=C3Sc4cc(C)cc(C)c4N3C(=O)N2)cc1 (stereo not given) | 70.8% (active)
44 | COC(=O)C(C)C1Sc2ccccc2NC1=O (stereo not given) | -0.86%

Row | Compound | activation
45 | CCOc1ccc(OCC)c(NC(=O)CN(C)S(=O)(=O)c2cccc3nsnc23)c1 | 53.7% (active)
46 | CC(OC(=O)CN1C(=O)c2ccccc2C1=O)C(=O)c1ccccc1 (stereo not given) | 0.4%
47 | Cc1ccccc1N1C(=O)C(Oc2ccc(Cl)cc2)C1CNCC1CCCO1 (stereo not given) | -0.77%
48 | CN(c1ccc(OCC(=O)OCC(=O)Nc2cccc([N+](=O)[O-])c2)cc1)S(=O)(=O)c1ccc(F)cc1 | 2%
49 | CCn1c(CSc2nncn2-c2ccc(OC)cc2)nc2cc(S(=O)(=O)N(C)C)ccc21 | -0.25%
50 | Cc1c([N+](=O)[O-])c(N)nn1C | 2.61%
51 | CCn1c2ccccc2c2cc(NC(=O)CNC)ccc21 | 44.7%
52 | COc1ccc(OC)c(-c2csc(-c3cccs3)n2)c1 | 121% (active)
53 | CC(C)CCN1CCN(Cc2ccc(C(F)(F)F)cc2)CC1CCO (stereo not given) | 1.42%
54 | CCCOc1ccc(Cc2c(Cl)nc(SC)nc2NC)cc1 | 2.63%
55 | Cc1ccc2nc(-c3ccc(NC(=O)c4cccnc4)cc3)oc2c1 | -9.23%
56 | O=C1NC(=O)C(c2ccc(Cl)cc2)N1 (stereo not given) | -2.18%
57 | CCC(C)(C)NC(=O)/C=C/c1cc(OC)c(OC)c(S(=O)(=O)N2CCc3ccccc32)c1 | 5.39%
58 | C=CCC[C@@H](Cc1ccc(F)cc1)C(=O)O[C@H](CNC(=O)[C@H](CC=C)CC(=O)N(CCO)Cc1ccccc1)c1ccccc1 | -0.27%
59 | O=C(NCCc1ccccn1)c1nc(Cn2cc([N+](=O)[O-])cn2)no1 | 0.9%
60 | O=C(Nc1cccc(S(=O)(=O)N2CCCCC2)c1)c1cncc(Br)c1 | 17.9%
61 | Cc1nc(NC(=O)CN(C)S(=O)(=O)c2ccc(Cl)cc2)sc1C | 5.19%
62 | O=C(Nc1ccc(N2CCCCC2)cc1)c1cc(S(=O)(=O)N2CCOCC2)ccc1F | 0.49%
63 | COc1ccccc1N1CCN(C(=O)Cn2nnc(-c3cccs3)n2)CC1 | 4.18%
64 | CCC(C)NC(=O)C1CCCN(C(=O)NC2CCCCC2)C1 (stereo not given) | 2.48%
65 | CCSc1nc2c(c(=O)[nH]1)C(c1cccnc1)C(C(=O)OC(C)C)=C(C)N2 (stereo not given) | 0.13%
